Some test systems named below: NCI-H23 lung; NCI-H226 lung; HOP-62 NSCLC; NCI-H522 lung; A549/ATCC NSCLC; 786-0 renal; COLO 205 colon; NCI-H460 lung; HOP-92 NSCLC.
Holding throughout (assay): NCI-60 one-dose screen, 48 h (100 = growth as untreated, 0 = no growth, -100 = all killed)
Common to all, as to details: 10 µM

“And” between values parts separate entries of the source, which are not always exact repeats. Identical values can stand only once. About 83,000 compounds went through this panel and 20% of them were active in at least one assay; those are over-represented in the sample as a whole.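 Step 1: grow cells in 96-well plates. Step 2: add test compound at a single concentration. Step 3: incubate 48 h. Step 4: record percent growth.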 The source made the active and inactive calls. The calls were made as follows: active = growth percent below 10; inactive = the rest.

In the case of `C[C@@H]1C[C@@H]([C@H](O)CC2CC(=O)NC(=O)C2)C(=O)[C@@H](C)C1`, the growth in the experiment on NCI-H23 lung was -3.78% (active); in the experiment with NCI-H226 lung, 11.6% (inactive); in the experiment with HOP-62 NSCLC it was 3.86% (active); with NCI-H522 lung, -15.6% (active); with A549/ATCC NSCLC it was 0.381% (active); with 786-0 renal, 0.349% (active). Also, the growth in the experiment on COLO 205 colon is -14.9% (active).
For the compound `C[CH2][Hg][S]c1ccccc1C(=O)O`, the growth was 11.3% (inactive) in the experiment with NCI-H23 lung; -53.4% (active) in the experiment on NCI-H226 lung; 47.2% (inactive) in the experiment on HOP-62 NSCLC; 36% (inactive) with NCI-H460 lung; -77.2% (active) with NCI-H522 lung; 35% (inactive) with A549/ATCC NSCLC. Besides, the growth in the experiment on 786-0 renal was 1.68% (active); in the experiment with COLO 205 colon, -100% (active).
Turning to `O=C1C(=O)c2ccccc2-c2ccccc21`, the growth in the experiment on NCI-H23 lung was -54.3% (active); in the experiment with NCI-H226 lung, -88.3% (active); with HOP-62 NSCLC it was -70% (active); in the experiment on HOP-92 NSCLC it was -87.7% (active); in the experiment on NCI-H522 lung, -58.5% (active); in the experiment with A549/ATCC NSCLC, -47.9% (active). Further, the growth was -88.2% (active) in the experiment with 786-0 renal and -63.5% (active) in the experiment on COLO 205 colon.
Take `O=[N+]([O-])/C=C/c1ccc(Cl)cc1[N+](=O)[O-]`: the growth in the experiment with NCI-H23 lung is 65.6% (inactive); in the experiment with NCI-H226 lung it was 89.5% (inactive); in the experiment on HOP-62 NSCLC it was 62.9% (inactive); in the experiment with HOP-92 NSCLC, 92.3% (inactive); with NCI-H522 lung it was 42.9% (inactive); in the experiment on A549/ATCC NSCLC, 85.4% (inactive). Also, the results for the growth in the experiment with 786-0 renal and in the experiment on COLO 205 colon were 28.3% (inactive) and -20.9% (active), respectively.
Regarding `NC(Cc1ccccc1)c1ccccc1` (centres undefined), the growth was 97.7% (inactive) and 105% (inactive) in the experiment on NCI-H23 lung; 91.9% (inactive) and 97.7% (inactive) with NCI-H226 lung; 105% (inactive) with HOP-62 NSCLC; 107% (inactive) and 111% (inactive) in the experiment on NCI-H460 lung; 94.5% (inactive) in the experiment on NCI-H522 lung; 111% (inactive) with A549/ATCC NSCLC. Also, the growth with 786-0 renal is 97.4% (inactive) and 98.4% (inactive); with COLO 205 colon, 103% (inactive) and 105% (inactive).
For the compound `NNc1ccccc1`, the growth in the experiment on NCI-H23 lung was 108% (inactive); in the experiment on NCI-H226 lung, 96.3% (inactive); with HOP-62 NSCLC it was 85.4% (inactive); in the experiment with NCI-H460 lung it was 60.4% (inactive); in the experiment with A549/ATCC NSCLC, 84.3% (inactive); in the experiment with 786-0 renal it was 79.7% (inactive). Besides, the growth with COLO 205 colon was 85.4% (inactive).
Regarding `COc1cc2c(cc1OC)C13CCN4CC5=CCOC6CC(=O)N2C1C6C5CC43` (centres undefined), the growth in the experiment with NCI-H23 lung was 90% (inactive) and 100% (inactive); in the experiment on NCI-H226 lung, 95.9% (inactive) and 95.7% (inactive); with HOP-62 NSCLC it was 120% (inactive) and 102% (inactive); with HOP-92 NSCLC, 87.4% (inactive); in the experiment with NCI-H522 lung, 105% (inactive) and 99.1% (inactive); with A549/ATCC NSCLC, 99.4% (inactive). In addition, the growth with 786-0 renal was 112% (inactive) and 99.6% (inactive); in the experiment with COLO 205 colon, 95.8% (inactive) and 89% (inactive).
For the compound `CC(Cc1ccc2c(c1)OCO2)NN` (centres undefined), the growth was 90.5% (inactive) in the experiment on NCI-H23 lung; 87.1% (inactive) with NCI-H226 lung; 73.9% (inactive) in the experiment with HOP-62 NSCLC; 76.6% (inactive) with HOP-92 NSCLC; 84% (inactive) in the experiment on NCI-H522 lung; 82.8% (inactive) in the experiment with A549/ATCC NSCLC. In addition, the growth was 88.2% (inactive) with 786-0 renal and 99% (inactive) with COLO 205 colon.
With `[Cl][Hg][c]1ccc2ccccc2c1`, the growth in the experiment on NCI-H23 lung is -67.1% (active); in the experiment with NCI-H226 lung, -20.6% (active); in the experiment with HOP-62 NSCLC it was -79.9% (active); in the experiment on NCI-H522 lung, -95.1% (active); in the experiment with A549/ATCC NSCLC it was 19.6% (inactive); in the experiment on 786-0 renal it was -92.2% (active). For the same compound, the growth with COLO 205 colon was -87.4% (active).
Take `O=[N+]([O-])/C=C/c1ccc([N+](=O)[O-])cc1`: the growth in the experiment on NCI-H23 lung was 56.7% (inactive) and 68.7% (inactive); in the experiment with NCI-H226 lung, 114% (inactive); with HOP-62 NSCLC, 69.5% (inactive) and 107% (inactive); in the experiment with HOP-92 NSCLC it was 67.6% (inactive) and 97.8% (inactive); with NCI-H522 lung it was 81.6% (inactive) and 47.3% (inactive); in the experiment with A549/ATCC NSCLC, 44.2% (inactive) and 101% (inactive). For the same compound, the growth is 55.2% (inactive) and 98.1% (inactive) in the experiment on 786-0 renal; -8.72% (active) and 50.6% (inactive) with COLO 205 colon.
Consider `Cn1c(O)c(N=O)c(=O)n(C)c1=O`, for which the growth with NCI-H23 lung is 94.4% (inactive) and 95.1% (inactive); with NCI-H226 lung, 93.3% (inactive) and 103% (inactive); in the experiment with HOP-62 NSCLC, 101% (inactive) and 90.9% (inactive); with HOP-92 NSCLC, 101% (inactive) and 85.9% (inactive); with NCI-H522 lung, 91% (inactive) and 74.7% (inactive); with A549/ATCC NSCLC, 107% (inactive) and 98.1% (inactive). Further, the growth with 786-0 renal is 104% (inactive) and 93.3% (inactive); with COLO 205 colon it was 110% (inactive) and 111% (inactive).
`COc1ccccc1[As]=[As]c1ccccc1OC` (centres undefined): the growth with NCI-H23 lung is -86.8% (active); in the experiment on NCI-H226 lung, -93.5% (active); in the experiment with HOP-62 NSCLC it was -94.8% (active); in the experiment with HOP-92 NSCLC it was -85.1% (active); in the experiment with NCI-H522 lung, -80.6% (active); with A549/ATCC NSCLC, -88.1% (active). The figures for the growth with 786-0 renal and with COLO 205 colon were -94.7% (active) and -93.1% (active), respectively.
On to `COc1ccc2c(ccc3oc([N+](=O)[O-])cc32)c1`, for which the growth in the experiment on NCI-H23 lung was -9.56% (active); in the experiment on NCI-H226 lung, -4.88% (active); with HOP-62 NSCLC, -4.6% (active); with HOP-92 NSCLC it was 10.8% (inactive); in the experiment on NCI-H522 lung, -52% (active); in the experiment with A549/ATCC NSCLC, 0.82% (active). For the same compound, the growth with 786-0 renal was -2.34% (active); in the experiment with COLO 205 colon it was -76.3% (active).
For `O=[N+]([O-])/C=C\c1ccc2c(c1)OCO2`, the growth with NCI-H23 lung is 87.2% (inactive); in the experiment with NCI-H226 lung it was 103% (inactive); in the experiment on NCI-H460 lung it was 84.8% (inactive); in the experiment with HOP-92 NSCLC, 79.3% (inactive); in the experiment on NCI-H522 lung it was 72.2% (inactive); in the experiment with A549/ATCC NSCLC it was 81.7% (inactive). Also, the growth in the experiment with 786-0 renal is 89.6% (inactive); in the experiment with COLO 205 colon it was 89.8% (inactive).

Values taken from PubChem BioAssay (NCI).
